From PubChem BioAssay (Tox21)
Results filed as inconclusive are left out. Active and inactive are the calls of the source. Unless noted, the call rests on the fitted dose curve.

Assays:
[1] = qHTS assay to identify small molecule agonists of the peroxisome proliferator-activated receptor delta (PPARd) signaling pathway - cell viability counter screen (AID 743211; active means well fitted curve in the direction sought with a large enough effect in the repeat runs; an effect the other way counts as inactive or inconclusive; further: nearly all actives have a fitted effect of over 55% in size)
How it was run: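 Viability of GeneBLAzer PPARd UAS-bla HEK293H cells was assessed after 17 h compound incubation at 37C, using CellTiter-Glo reagent added after the reporter read and luminescence recorded 30 min later.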

[2] = target: Peroxisome proliferator-activated receptor delta (Homo sapiens) (UniProt Q03181); assay: qHTS assay to identify small molecule agonists of the peroxisome proliferator-activated receptor delta (PPARd) signaling pathway (AID 743212)
Chain of Peroxisome proliferator-activated receptor delta (Homo sapiens) (Q03181 whole entry, looked up): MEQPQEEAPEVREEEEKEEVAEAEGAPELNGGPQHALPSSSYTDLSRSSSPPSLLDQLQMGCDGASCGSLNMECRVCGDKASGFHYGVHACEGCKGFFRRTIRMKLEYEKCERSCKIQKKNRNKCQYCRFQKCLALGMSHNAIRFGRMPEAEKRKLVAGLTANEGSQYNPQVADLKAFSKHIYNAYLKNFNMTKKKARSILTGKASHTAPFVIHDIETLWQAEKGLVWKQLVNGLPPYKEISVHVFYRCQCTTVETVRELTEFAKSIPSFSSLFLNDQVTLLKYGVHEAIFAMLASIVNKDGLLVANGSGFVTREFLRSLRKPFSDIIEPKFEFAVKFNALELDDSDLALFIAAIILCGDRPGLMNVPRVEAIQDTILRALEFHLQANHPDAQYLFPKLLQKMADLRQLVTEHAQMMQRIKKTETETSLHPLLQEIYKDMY
How it was run: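 Tox21 library screened in GeneBLAzer PPARd UAS-bla HEK293H cells. After compound treatment at 37 C, a FRET-based beta-lactamase substrate was applied for 2 h and fluorescence recorded.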

[3] = qHTS assay to identify small molecule antagonists of the peroxisome proliferator-activated receptor delta (PPARd) signaling pathway - cell viability counter screen (AID 743213; active means well fitted curve in the direction sought with a large enough effect in the repeat runs; an effect the other way counts as inactive or inconclusive; further: nearly all actives have a fitted effect of over 50% in size)
How it was run: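 PPARd-bla HEK293H cells (3000/well) got compound plus 300 nM L165041 agonist for 17 h at 37 C. Viability in the same wells came from CellTiter-Glo luminescence after 30 min at room temperature.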

[4] = target: Peroxisome proliferator-activated receptor delta (Homo sapiens) (UniProt Q03181); assay: qHTS assay to identify small molecule antagonists of the peroxisome proliferator-activated receptor delta (PPARd) signaling pathway (AID 743215; active means well fitted inhibition curve with a large enough effect in the signal ratio in the repeat runs, not every such curve was filed as active; the % refers to the signal ratio;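 further: cells stimulated with agonist L165041 at 300 nM final during compound exposure; series mostly up to about 62 µM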)
How it was run: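 Agonist L165041 (300 nM final) added with compound to PPARd-bla HEK293H UAS-bla reporter cells; 17 h incubation at 37 C. Read-out: LiveBLAzer FRET substrate, 2 h at room temperature, fluorescence intensity.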

[5] = qHTS assay to identify small molecule agonists of the farnesoid-X-receptor (FXR) signaling pathway - cell viability counter screen (AID 743218; active means well fitted curve in the direction sought with a large enough effect in the repeat runs; an effect the other way counts as inactive or inconclusive; further: nearly all actives have a fitted effect of over 45% in size)
How it was run: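 Viability counter screen in the same wells: CellTiter-Glo luminescence, 30 min room-temperature incubation, measured after the beta-lactamase read. Cells were GeneBLAzer FXR-UAS-bla HEK 293T, compound-treated 16 h at 37C.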

[6] = qHTS assay to identify small molecule antagonists of the farnesoid-X-receptor (FXR) signaling pathway - cell viability counter screen (AID 743221; active means well fitted cell-killing curve with a large enough effect in the repeat runs, not every such curve was filed as active; further: nearly all actives have a fitted effect of over 50% in size)
How it was run: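 Quantitative HTS of the Tox21 10K library run in parallel with the beta-lactamase reporter read. HEK 293T cells carrying a UAS-driven bla reporter got compound and 50 uM CDCA (final) for 16 h; ATP-based luminescence followed.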

[7] = target: Vitamin D3 receptor (Homo sapiens) (UniProt P11473); assay: qHTS assay to identify small molecule antagonists of the vitamin D receptor (VDR) signaling pathway (AID 743223; active means well fitted inhibition curve with a large enough effect in the signal ratio in the repeat runs, not every such curve was filed as active; the % refers to the signal ratio)
Chain of Vitamin D3 receptor (Homo sapiens) (P11473 whole entry, looked up): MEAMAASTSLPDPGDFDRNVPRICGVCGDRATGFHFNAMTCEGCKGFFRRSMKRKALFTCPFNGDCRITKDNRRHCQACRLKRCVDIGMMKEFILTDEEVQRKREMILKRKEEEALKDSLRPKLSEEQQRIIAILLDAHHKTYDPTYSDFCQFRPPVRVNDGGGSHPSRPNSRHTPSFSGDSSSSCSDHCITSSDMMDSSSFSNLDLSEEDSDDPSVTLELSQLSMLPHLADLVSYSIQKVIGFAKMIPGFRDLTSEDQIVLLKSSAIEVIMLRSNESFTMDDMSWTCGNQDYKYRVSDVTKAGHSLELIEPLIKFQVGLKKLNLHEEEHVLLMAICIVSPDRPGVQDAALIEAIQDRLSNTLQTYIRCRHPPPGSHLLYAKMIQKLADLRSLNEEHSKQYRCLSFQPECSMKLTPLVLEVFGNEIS
How it was run: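 Fluorescence from LiveBLAzer B/G FRET substrate, read after 2 h at room temperature, reflects beta-lactamase reporter activity in VDR-bla cells treated 16 h at 37C with compounds and agonist 1alpha,25-dihydroxyvitamin D3 (3 nM final).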

[8] = qHTS assay to identify small molecule agonists of the vitamin D receptor (VDR) signaling pathway - cell viability counter screen (AID 743224; active means well fitted curve in the direction sought with a large enough effect in the repeat runs; an effect the other way counts as inactive or inconclusive; further: series mostly up to about 63 µM; nearly all actives have a fitted effect of over 50% in size)
How it was run: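 Counter screen run in the same wells as the VDR-bla reporter assay: CellTiter-Glo luminescence, 30 min at room temperature, after 16 h compound treatment at 37C of cells pre-plated for 4 h.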

[9] = qHTS assay to identify small molecule antagonists of the vitamin D receptor (VDR) signaling pathway - cell viability counter screen (AID 743225; active means well fitted curve in the direction sought with a large enough effect in the repeat runs; an effect the other way counts as inactive or inconclusive; further: nearly all actives have a fitted effect of over 50% in size)
How it was run: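 Cells (VDR-UAS-bla HEK 293T) are plated, rested 4 h at 37C, dosed with compound and 3 nM final 1-alpha,25-dihydroxy vitamin D3, and incubated 16 h. Viability is taken from CellTiter-Glo luminescence in the reporter wells.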

[10] = qHTS assay to identify small molecule agonists of the NFkB signaling pathway - cell viability counter screen (AID 1159515); further: series mostly up to about 61 µM; nearly all actives have a fitted effect of over 55% in size
How it was run: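 Read by CellTiter-Glo luminescence (30 min, room temperature) in the wells also used for the beta-lactamase FRET read. ME-180 NFkB-bla cells at 2,000 per well were plated overnight, then exposed to compound for 5 hr at 37 C.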

[11] = qHTS assay to identify small molecule agonists of the endoplasmic reticulum stress response signaling pathway - cell viability counter screen (AID 1159517)
How it was run: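 In parallel with the ESRE reporter read, cytotoxicity was scored by CellTiter-Glo luminescence (30 min, room temperature) on HeLa ESRE-bla cells dosed for 5 hr.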

[12] = qHTS assay to identify small molecule antagonists of the retinoid-related orphan receptor gamma (ROR-gamma) signaling pathway - cell viability counter screen (AID 1159520; active means well fitted curve in the direction sought with a large enough effect in the repeat runs; an effect the other way counts as inactive or inconclusive; further: nearly all actives have a fitted effect of over 50% in size)
How it was run: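 Tet-on ROR gamma CHO cells were given compounds for 2 hr, then doxycycline hyclate at 1 uM final, and incubated 16 hr at 37 C. Viability was measured as ATP content by CellTiter-Glo luminescence.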

[13] = target: Nuclear receptor ROR-gamma (Homo sapiens) (UniProt P51449); assay: qHTS assay to identify small molecule antagonists of the retinoid-related orphan receptor gamma (ROR-gamma) signaling pathway (AID 1159521; active means well fitted curve in the direction sought with a large enough effect in the repeat runs; an effect the other way counts as inactive or inconclusive)
How it was run: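 RORγ antagonism is scored from reduced reporter luminescence in Tet-on CHO cells. Induction used 1 uM final doxycycline hyclate for 16 h at 37 C, following a 2 h compound exposure.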

[14] = qHTS assay to identify small molecule agonists of the AP-1 signaling pathway - cell viability counter screen (AID 1159525); further: nearly all actives have a fitted effect of over 55% in size
How it was run: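 Same-well cytotoxicity counter screen of the Tox21 10K library in ME-180 cells. The readout is ATP-dependent luminescence after 5 h compound treatment. Data are normalised to DMSO and tetra n-octyl ammonium bromide controls.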

[15] = qHTS assay to identify small molecule agonists of the AP-1 signaling pathway (AID 1159526)
[16] = target: Retinoic acid receptor RXR-alpha (Homo sapiens) (UniProt P19793); assay: qHTS assay to identify small molecule agonists of the RXR signaling pathway (AID 1159527); further: nearly all actives have a fitted effect of over 35% in size; further: potency means the concentration at half of the fitted maximal effect
Chain of Retinoic acid receptor RXR-alpha (Homo sapiens) (P19793 whole entry, looked up): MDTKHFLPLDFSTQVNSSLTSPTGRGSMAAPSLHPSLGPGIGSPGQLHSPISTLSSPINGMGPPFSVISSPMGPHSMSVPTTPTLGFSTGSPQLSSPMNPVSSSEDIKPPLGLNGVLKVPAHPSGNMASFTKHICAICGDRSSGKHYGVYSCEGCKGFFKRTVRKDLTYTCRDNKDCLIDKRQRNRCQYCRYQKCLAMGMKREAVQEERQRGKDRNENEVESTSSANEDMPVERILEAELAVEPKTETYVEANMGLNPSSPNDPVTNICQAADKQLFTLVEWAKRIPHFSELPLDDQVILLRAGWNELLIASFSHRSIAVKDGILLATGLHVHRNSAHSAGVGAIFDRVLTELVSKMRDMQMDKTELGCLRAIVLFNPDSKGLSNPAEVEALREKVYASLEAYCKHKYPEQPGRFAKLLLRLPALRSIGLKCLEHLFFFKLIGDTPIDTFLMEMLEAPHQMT
How it was run: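 qHTS of the Tox21 10K library in GeneBLAzer RXR-alpha HEK 293T cells carrying a beta-lactamase reporter […]; 16 hr treatment, 9-cis retinoic acid as agonist control, FRET read-out.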

[17] = target: Vitamin D3 receptor (Homo sapiens) (UniProt P11473); assay: qHTS assay to identify small molecule agonists of the vitamin D receptor (VDR) signaling pathway (AID 743222)
How it was run: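 Agonist mode, beta-lactamase reporter: fluorescence from LiveBLAzer B/G FRET substrate (2 h, room temperature) read after 16 h compound treatment at 37 C of VDR-bla cells, which were pre-incubated 4 h after seeding.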

[18] = target: Bile acid receptor (Homo sapiens) (UniProt Q96RI1); assay: qHTS assay to identify small molecule antagonists of the farnesoid-X-receptor (FXR) signaling pathway (AID 743217; active means well fitted inhibition curve with a large enough effect in the signal ratio in the repeat runs, not every such curve was filed as active; the % refers to the signal ratio)
Chain of Bile acid receptor (Homo sapiens) (Q96RI1 whole entry, looked up): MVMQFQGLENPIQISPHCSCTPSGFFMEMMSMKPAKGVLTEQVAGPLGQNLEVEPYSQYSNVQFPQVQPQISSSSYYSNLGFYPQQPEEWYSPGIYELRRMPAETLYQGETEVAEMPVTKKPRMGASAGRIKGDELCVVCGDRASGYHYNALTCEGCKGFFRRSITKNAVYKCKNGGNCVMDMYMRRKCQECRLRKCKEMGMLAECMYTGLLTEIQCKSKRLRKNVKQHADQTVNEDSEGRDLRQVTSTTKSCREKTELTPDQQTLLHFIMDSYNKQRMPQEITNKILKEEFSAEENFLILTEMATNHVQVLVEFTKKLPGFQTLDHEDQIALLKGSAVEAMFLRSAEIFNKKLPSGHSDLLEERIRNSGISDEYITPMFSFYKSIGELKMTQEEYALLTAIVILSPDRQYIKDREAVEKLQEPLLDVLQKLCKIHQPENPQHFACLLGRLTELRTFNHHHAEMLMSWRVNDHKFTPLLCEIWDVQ
How it was run: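 Antagonist mode: chenodeoxycholic acid at 50 uM final stimulates a UAS-driven beta-lactamase reporter in HEK 293T FXR-bla cells during 16 h, 37C compound exposure. Read-out is FRET substrate fluorescence after 2 h at room temperature.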

[19] = target: Bile acid receptor (Homo sapiens) (UniProt Q96RI1); assay: qHTS assay to identify small molecule agonists of the farnesoid-X-receptor (FXR) signaling pathway (AID 743220; active means well fitted activation curve with a large enough effect in the signal ratio in the repeat runs, not every such curve was filed as active; the % refers to the signal ratio)
How it was run: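 FXR-UAS-bla HEK 293T cells carrying a UAS-driven beta-lactamase reporter were plated for 5 h at 37C/5% CO2, then exposed to DMSO-dissolved Tox21 10K compounds for 16 h at 37C. A LiveBLAzer B/G FRET substrate was loaded for 2 h at room temperature before fluorescence reading.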

[20] = qHTS assay to identify small molecule agonists of the endoplasmic reticulum stress response signaling pathway (AID 1159516; active means well fitted activation curve with a large enough effect in the signal ratio in the repeat runs, not every such curve was filed as active; the % refers to the signal ratio)
How it was run: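 Ratiometric FRET readout (405 nm excitation; 460 and 530 nm emission) of a beta-lactamase gene driven by the ER stress response element, after 2 hr substrate loading. HeLa ESRE-bla cells were seeded overnight and treated with compounds for only 5 hr at 37 C.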

Measured: Potency

O=c1c(O)c(O)c1=O
not listed: [17] | [18] | [19] | [20]
inactive: all other assays above

COc1ccc(Cl)cc1C
not listed: [2] | [4] | [7] | [11] | [12] | [18] | [19] | [20]
inactive: all other assays above

Cc1cc(C)c(C)c(C)c1
not listed: [10]
inactive: all other assays above

COc1cc(OC)cc(OC)c1
not listed: [2] | [17] | [20]
inactive: all other assays above

Cc1cccc(N)n1
not listed: [3] | [4] | [7] | [9] | [11] | [12] | [19] | [20]
inactive: all other assays above

CCO[Si](CC(C)C)(OCC)OCC
not listed: [1] | [3] | [8] | [9] | [20]
inactive: all other assays above

Clc1cc(Cl)c(Cl)c(Cl)c1Cl
not listed: [2] | [4] | [9] | [14] | [17] | [18] | [19] | [20]
inactive: all other assays above

Cc1cc(O)c(Cl)cc1C
not listed: [1] | [20]
inactive: all other assays above

CC1(C)S[C@@H]2[C@H](NC(=O)Cc3ccccc3)C(=O)N2[C@H]1C(=O)O (tested in a mixture with another compound)
not listed: [1] | [7] | [17] | [18] | [19] | [20]
inactive: all other assays above

CCCCc1ccc(Cl)cc1
not listed: [1] | [7] | [17] | [20]
inactive: all other assays above

CN(C)c1ccncc1
not listed: [1] | [18] | [19] | [20]
inactive: all other assays above

O=Cc1ccccc1S(=O)(=O)O
active: [16] 9.77 µM
not listed: [12] | [17] | [18] | [19] | [20]
inactive: all other assays above

CC(C)(C)c1ccc(C(=O)CCCCl)cc1
not listed: [1] | [18] | [19] | [20]
inactive: all other assays above

CCN(CC)CC(=O)Oc1ccc(NC(C)=O)cc1
not listed: [7] | [20]
inactive: all other assays above

CC(=O)SC[C@@H](C)C(=O)N1CCC[C@H]1C(=O)N[C@@H](Cc1ccccc1)C(=O)O
not listed: [9] | [10]
inactive: all other assays above

CC1=C(O)C(=O)CO1
not listed: [1] | [9] | [14] | [17] | [18] | [19] | [20]
inactive: all other assays above
